Measured values from ChEMBL document CHEMBL1961873, “Compounds: GSK PKIS; Assays: Nanosyn kinase panel” (2012).

How the values were obtained:
[1] = target: Sphingosine kinase 1 (Homo sapiens) (UniProt Q9NYA1); settings: at 1 µM;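 further: mean SPHK1 inhibition value reported from the GSK PKIS kinase panel screen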
[2] = target: T1, Sphingosine kinase 2 (Homo sapiens) (UniProt Q9NRA0); settings: at 0.1 µM
T1 sequence (whole entry): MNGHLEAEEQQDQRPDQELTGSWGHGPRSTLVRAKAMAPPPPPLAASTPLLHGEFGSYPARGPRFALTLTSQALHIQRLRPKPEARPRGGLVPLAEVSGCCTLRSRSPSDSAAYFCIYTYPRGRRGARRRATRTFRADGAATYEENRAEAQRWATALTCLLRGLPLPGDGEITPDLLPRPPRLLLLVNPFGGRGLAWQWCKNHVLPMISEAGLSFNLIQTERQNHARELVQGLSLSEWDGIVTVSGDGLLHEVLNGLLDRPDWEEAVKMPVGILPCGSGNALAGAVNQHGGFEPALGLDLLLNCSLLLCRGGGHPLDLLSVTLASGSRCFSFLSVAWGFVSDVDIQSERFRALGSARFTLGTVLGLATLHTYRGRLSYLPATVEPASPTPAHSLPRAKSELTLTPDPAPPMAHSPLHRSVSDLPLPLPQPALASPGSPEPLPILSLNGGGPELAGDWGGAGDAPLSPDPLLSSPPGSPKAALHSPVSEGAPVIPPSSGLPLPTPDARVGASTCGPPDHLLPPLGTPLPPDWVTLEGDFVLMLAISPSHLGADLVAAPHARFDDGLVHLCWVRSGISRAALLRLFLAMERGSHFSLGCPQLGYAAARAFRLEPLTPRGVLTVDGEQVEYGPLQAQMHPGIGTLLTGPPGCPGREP

[3] = target: T1, Sphingosine kinase 2 (Homo sapiens); settings: at 1 µM
[4] = target: Casein kinase II subunit alpha (Homo sapiens) (UniProt P68400); settings: at 1 µM
Chain of Casein kinase II subunit alpha (Homo sapiens) (P68400 whole entry, looked up): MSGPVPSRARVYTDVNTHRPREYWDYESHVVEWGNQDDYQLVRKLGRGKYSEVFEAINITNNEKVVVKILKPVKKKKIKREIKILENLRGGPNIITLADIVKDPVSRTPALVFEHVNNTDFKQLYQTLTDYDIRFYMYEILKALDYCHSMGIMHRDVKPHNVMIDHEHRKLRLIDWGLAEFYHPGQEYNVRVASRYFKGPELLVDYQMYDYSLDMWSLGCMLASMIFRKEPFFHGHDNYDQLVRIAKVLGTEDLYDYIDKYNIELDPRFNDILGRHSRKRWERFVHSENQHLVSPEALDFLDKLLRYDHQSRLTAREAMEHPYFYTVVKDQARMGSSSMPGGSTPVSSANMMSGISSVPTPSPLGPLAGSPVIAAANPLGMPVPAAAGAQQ

[5] = target: T2, Inhibitor of nuclear factor kappa-B kinase subunit alpha (Homo sapiens) (UniProt O15111); settings: at 0.1 µM
T2 sequence (whole entry): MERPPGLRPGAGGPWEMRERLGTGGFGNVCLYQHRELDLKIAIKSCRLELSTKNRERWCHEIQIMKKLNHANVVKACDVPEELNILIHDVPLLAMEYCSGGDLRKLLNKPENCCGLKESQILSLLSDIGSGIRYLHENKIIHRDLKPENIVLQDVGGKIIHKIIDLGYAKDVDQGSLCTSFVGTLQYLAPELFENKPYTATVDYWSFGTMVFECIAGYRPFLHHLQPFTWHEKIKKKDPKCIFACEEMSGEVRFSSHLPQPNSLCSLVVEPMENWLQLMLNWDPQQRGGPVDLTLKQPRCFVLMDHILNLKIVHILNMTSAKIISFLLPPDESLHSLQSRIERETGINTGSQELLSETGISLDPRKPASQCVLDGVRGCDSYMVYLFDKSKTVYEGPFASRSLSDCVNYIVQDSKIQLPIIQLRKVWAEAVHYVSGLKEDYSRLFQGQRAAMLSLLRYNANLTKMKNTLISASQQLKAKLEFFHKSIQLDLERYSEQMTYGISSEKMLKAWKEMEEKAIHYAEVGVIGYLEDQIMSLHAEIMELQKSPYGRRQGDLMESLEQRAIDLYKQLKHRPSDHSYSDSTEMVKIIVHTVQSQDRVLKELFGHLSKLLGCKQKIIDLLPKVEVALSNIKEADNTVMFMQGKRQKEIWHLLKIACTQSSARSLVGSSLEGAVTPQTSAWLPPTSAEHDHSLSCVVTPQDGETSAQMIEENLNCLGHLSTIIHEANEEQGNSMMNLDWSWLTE

[6] = target: T2, Inhibitor of nuclear factor kappa-B kinase subunit alpha (Homo sapiens); settings: at 1 µM
[7] = target: T3, Inhibitor of nuclear factor kappa-B kinase subunit beta (Homo sapiens) (UniProt O14920); settings: at 0.1 µM
T3 sequence (whole entry): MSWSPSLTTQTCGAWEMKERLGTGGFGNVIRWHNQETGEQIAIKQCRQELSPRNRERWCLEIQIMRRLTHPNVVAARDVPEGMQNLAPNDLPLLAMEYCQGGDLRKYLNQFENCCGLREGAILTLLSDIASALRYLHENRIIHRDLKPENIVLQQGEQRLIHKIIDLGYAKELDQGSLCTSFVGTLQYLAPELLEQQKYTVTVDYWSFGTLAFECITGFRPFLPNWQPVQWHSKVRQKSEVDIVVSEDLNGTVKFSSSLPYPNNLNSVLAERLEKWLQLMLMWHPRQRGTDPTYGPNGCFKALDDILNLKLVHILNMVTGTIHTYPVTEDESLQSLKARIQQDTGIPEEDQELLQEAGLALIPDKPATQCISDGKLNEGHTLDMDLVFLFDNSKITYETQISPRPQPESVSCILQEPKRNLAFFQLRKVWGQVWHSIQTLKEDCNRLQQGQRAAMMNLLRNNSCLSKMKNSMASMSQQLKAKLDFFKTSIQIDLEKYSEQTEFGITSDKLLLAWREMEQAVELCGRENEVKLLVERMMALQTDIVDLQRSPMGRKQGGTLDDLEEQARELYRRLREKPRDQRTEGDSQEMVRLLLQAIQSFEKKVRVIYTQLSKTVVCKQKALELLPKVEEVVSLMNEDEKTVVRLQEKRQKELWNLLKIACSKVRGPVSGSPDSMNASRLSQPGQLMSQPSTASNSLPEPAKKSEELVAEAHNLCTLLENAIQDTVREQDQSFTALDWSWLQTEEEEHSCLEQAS

[8] = target: T3, Inhibitor of nuclear factor kappa-B kinase subunit beta (Homo sapiens); settings: at 1 µM
[9] = target: T4, Inhibitor of nuclear factor kappa-B kinase subunit epsilon (Homo sapiens) (UniProt Q14164); settings: at 0.1 µM
T4 sequence (whole entry): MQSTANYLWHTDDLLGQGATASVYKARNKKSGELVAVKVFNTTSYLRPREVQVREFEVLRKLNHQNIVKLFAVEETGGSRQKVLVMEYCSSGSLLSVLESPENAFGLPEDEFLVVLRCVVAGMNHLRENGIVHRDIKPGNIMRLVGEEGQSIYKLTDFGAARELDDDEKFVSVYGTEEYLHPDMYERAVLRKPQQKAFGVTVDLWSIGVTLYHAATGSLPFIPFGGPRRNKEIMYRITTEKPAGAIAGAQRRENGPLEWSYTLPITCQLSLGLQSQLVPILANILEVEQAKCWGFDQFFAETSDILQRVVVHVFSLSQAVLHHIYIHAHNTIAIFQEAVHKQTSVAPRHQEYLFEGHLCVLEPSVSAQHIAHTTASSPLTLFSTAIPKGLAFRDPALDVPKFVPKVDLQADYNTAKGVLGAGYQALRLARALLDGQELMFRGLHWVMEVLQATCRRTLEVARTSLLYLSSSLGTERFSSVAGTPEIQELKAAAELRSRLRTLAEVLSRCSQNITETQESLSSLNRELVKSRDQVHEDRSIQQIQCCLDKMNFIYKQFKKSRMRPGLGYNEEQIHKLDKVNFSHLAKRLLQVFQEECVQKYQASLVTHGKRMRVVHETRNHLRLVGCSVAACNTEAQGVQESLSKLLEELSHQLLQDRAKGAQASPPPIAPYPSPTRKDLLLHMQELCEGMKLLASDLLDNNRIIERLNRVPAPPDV

[10] = target: T4, Inhibitor of nuclear factor kappa-B kinase subunit epsilon (Homo sapiens); settings: at 1 µM
[11] = target: T5, Serine/threonine-protein kinase Nek1 (Homo sapiens) (UniProt Q96PY6); settings: at 0.1 µM
T5 sequence (whole entry): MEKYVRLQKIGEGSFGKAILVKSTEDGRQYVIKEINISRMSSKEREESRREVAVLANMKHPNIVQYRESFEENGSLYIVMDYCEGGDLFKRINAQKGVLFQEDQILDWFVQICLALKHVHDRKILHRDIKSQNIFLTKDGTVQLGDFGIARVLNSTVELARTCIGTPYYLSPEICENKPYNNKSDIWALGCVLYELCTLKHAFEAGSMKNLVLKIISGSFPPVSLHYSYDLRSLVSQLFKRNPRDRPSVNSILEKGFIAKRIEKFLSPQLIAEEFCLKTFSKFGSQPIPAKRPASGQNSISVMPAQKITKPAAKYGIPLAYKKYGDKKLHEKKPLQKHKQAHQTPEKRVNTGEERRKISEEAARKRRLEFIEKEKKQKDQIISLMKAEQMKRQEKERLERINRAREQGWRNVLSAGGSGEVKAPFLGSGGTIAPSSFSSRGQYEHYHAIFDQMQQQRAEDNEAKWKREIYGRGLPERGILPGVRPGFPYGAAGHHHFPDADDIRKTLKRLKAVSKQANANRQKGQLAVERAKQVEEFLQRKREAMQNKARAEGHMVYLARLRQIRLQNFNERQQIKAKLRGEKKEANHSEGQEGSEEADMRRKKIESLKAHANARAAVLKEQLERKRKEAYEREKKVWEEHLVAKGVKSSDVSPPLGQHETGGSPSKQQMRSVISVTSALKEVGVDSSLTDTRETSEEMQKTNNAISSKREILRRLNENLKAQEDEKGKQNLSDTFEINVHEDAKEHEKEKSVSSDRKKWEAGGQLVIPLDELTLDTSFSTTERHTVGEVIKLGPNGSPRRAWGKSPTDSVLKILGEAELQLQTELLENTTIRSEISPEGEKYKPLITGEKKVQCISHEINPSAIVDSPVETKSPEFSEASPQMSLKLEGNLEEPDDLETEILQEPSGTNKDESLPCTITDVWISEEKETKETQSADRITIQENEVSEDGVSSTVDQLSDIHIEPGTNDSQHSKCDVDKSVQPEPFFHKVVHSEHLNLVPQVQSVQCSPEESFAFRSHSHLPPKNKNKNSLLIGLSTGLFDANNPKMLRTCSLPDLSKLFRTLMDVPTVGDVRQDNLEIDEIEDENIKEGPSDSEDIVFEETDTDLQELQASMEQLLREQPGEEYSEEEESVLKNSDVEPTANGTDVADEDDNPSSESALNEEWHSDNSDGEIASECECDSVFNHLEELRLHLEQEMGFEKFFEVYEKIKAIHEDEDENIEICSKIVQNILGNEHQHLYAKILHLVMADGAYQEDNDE

[12] = target: T5, Serine/threonine-protein kinase Nek1 (Homo sapiens); settings: at 1 µM
[13] = target: T6, Serine/threonine-protein kinase Nek2 (Homo sapiens) (UniProt P51955); settings: at 0.1 µM
T6 sequence (whole entry): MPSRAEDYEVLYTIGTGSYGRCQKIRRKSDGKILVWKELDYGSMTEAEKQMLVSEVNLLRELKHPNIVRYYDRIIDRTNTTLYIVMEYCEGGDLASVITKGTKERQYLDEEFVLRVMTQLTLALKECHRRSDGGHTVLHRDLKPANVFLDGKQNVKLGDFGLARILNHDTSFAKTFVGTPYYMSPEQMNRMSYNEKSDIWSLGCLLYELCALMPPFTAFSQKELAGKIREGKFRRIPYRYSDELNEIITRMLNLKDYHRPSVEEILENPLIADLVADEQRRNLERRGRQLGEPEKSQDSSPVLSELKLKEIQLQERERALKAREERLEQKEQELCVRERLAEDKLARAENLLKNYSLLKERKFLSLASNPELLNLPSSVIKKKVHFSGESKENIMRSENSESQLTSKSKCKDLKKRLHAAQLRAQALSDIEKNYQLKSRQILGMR

[14] = target: T6, Serine/threonine-protein kinase Nek2 (Homo sapiens); settings: at 1 µM
[15] = target: Serine/threonine-protein kinase Nek6 (Homo sapiens) (UniProt Q9HC98); settings: at 0.1 µM
Chain of Serine/threonine-protein kinase Nek6 (Homo sapiens) (Q9HC98 whole entry): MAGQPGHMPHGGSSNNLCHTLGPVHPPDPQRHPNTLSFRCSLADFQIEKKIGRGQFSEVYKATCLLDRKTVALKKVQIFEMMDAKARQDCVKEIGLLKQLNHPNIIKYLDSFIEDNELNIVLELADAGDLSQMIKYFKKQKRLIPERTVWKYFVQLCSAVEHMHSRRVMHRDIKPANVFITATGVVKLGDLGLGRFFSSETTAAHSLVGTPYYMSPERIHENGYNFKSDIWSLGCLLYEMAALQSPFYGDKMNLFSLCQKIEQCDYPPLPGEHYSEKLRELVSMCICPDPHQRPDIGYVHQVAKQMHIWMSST

[16] = target: Serine/threonine-protein kinase Nek6 (Homo sapiens) (UniProt Q9HC98); settings: at 1 µM
[17] = target: Serine/threonine-protein kinase Nek7 (Homo sapiens) (UniProt Q8TDX7); settings: at 0.1 µM
Chain of Serine/threonine-protein kinase Nek7 (Homo sapiens) (Q8TDX7 whole entry, looked up): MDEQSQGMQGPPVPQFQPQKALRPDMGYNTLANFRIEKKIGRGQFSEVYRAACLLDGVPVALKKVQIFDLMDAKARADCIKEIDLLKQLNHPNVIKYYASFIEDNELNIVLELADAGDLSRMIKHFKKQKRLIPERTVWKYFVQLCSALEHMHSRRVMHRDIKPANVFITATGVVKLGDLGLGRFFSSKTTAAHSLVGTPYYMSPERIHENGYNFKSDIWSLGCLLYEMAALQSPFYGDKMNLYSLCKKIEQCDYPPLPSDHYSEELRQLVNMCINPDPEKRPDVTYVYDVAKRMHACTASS

[18] = target: Serine/threonine-protein kinase Nek7 (Homo sapiens) (UniProt Q8TDX7); settings: at 1 µM
[19] = target: T7, Serine/threonine-protein kinase Nek9 (Homo sapiens) (UniProt Q8TD19); settings: at 0.1 µM;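 further: reported value is the mean percent inhibition of NEK9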
T7 sequence (whole entry): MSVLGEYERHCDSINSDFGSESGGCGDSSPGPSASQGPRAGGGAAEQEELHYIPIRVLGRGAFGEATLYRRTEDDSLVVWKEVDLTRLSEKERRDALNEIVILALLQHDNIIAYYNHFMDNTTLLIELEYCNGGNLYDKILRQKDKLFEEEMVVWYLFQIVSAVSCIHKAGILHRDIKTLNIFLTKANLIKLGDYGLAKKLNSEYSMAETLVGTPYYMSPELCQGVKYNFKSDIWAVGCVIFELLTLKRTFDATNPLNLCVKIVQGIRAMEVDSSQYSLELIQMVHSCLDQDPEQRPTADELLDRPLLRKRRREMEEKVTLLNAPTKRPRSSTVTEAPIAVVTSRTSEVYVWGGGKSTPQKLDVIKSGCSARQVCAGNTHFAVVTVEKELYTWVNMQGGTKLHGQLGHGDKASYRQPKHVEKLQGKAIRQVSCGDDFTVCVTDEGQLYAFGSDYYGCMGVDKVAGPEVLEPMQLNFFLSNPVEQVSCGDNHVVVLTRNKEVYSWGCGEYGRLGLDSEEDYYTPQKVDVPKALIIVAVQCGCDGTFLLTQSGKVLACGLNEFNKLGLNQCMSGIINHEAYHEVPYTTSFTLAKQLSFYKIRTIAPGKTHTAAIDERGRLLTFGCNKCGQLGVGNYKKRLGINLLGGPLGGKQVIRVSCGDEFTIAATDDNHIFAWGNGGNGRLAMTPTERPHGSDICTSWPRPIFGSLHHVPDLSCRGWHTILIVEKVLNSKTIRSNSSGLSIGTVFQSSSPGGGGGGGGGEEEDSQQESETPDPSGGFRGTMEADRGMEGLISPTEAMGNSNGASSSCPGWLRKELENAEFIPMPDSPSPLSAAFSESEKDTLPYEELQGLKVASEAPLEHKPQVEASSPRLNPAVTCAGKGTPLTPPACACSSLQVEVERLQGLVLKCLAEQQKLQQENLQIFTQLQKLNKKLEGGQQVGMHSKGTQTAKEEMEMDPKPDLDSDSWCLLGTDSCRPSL

[20] = target: Casein kinase II subunit alpha (Homo sapiens) (UniProt P68400); settings: at 0.1 µM

Chain of Sphingosine kinase 1 (Homo sapiens) (Q9NYA1 whole entry): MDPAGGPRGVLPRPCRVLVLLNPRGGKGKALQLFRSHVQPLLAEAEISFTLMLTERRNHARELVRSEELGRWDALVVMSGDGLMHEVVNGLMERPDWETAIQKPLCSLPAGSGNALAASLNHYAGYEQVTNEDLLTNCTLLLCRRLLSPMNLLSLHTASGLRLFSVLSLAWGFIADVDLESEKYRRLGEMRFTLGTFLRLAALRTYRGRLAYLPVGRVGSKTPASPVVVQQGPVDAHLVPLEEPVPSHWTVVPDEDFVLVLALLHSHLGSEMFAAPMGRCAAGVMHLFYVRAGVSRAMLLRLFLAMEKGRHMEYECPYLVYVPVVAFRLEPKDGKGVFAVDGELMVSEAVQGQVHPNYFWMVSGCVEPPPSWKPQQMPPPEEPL

SMILES | inhibition [1] [%] | inhibition [2] [%] | inhibition [3] [%] | inhibition [4] [%] | inhibition [5] [%] | inhibition [6] [%] | inhibition [7] [%] | inhibition [8] [%] | inhibition [9] [%] | inhibition [10] [%] | inhibition [11] [%] | inhibition [12] [%] | inhibition [13] [%] | inhibition [14] [%] | inhibition [15] [%] | inhibition [16] [%] | inhibition [17] [%] | inhibition [18] [%] | inhibition [19] [%] | inhibition [20] [%]
COc1ccc(-c2ccncc2)cc1C(N)=O | -0.74 | 0.88 | -0.67 | 4.44 | 2.55 | 9.39 | 4.74 | 7.06 | 5.87 | 6.43 | 3.59 | 6.47 | 5.42 | 6.48 | -0.26 | 1.43 | 3.68 | 8.72 | 4.72 | –
CC1=C(C(=O)Nc2ccc3[nH]ncc3c2)C(c2ccc(F)cc2)NC(=O)N1 (centres undefined) | -2.09 | -0.06 | -0.16 | 0.86 | 0.45 | 7.79 | 1.68 | 1.73 | 1.7 | 4.43 | 2.09 | 4.56 | 3.07 | 2.73 | 0.8 | 0.71 | 3.54 | 2.72 | 2.85 | 1.87
